Compound activity deposited in PubChem by National Center for Advancing Translational Sciences (NCATS).
KDM5B inhibitor – KDM5B demethylase inhibition; Q9UGL1; KDM5B demethylase, FDH-coupled NADH fluorescence (FDH is formaldehyde dehydrogenase); Potency, µM (series often up to 57.7 µM), most hits filed as inhibitors; hit rate 2.6% among 220,000; active means well fitted inhibition curve with a large enough effect; further: 0% is about no effect; nearly all actives have a fitted effect of over 70% in size
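KDM5BΔAP (200 nM final) in 50 mM HEPES pH 7.5, 0.01% Tween-20 was preincubated 10 min at RT with compound over a concentration range. Substrate mix (H3K4me3 12.5 µM, α-KG 25 µM, Fe²⁺, ascorbate, NAD⁺, FDH) was added, and NADH fluorescence change over 30 min gave dose-response curves.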
Starred values were filed as active, the others as inactive; i = inactive; ! = a repeat was not active. Shown is part of a subset that was picked to be rich in hits. Potency means the concentration at half of the fitted maximal effect.

SMILES	KDM5B inhibitor
Cc1ncsc1C(=O)NC1CC(c2cc(=O)[nH]c(N3CCCC3)n2)C1 (centres undefined)	i
CCCn1nc(C(=O)NCCCN(C)Cc2ccccc2)c2ccccc2c1=O	i
CC(=O)c1cccc(NC(=O)c2sc3nc(-c4ccc(F)cc4)cn3c2C)c1	i
O=C(NCc1cccs1)c1nc(-c2ccc(F)cc2)c2ccccn12	28µM*
Cc1cccc(C(=O)NCc2nnc3cc(-c4nc(C5CC5)no4)ccn23)c1	i
Cc1ccc(C(CNC(=O)c2cc(=O)c3ccc(Br)cc3o2)N2CCCCC2)o1 (centres undefined)	i
Cc1ccc(-c2noc(CNC(=O)COc3cccc(C)c3)n2)cc1	i
O=C(NC(=O)c1ccccc1)Nc1ccc(-n2nc(C(F)(F)F)cc2C(F)(F)F)cc1	i
Cc1ccsc1/C=C1\Oc2cc(OC(=O)c3ccco3)ccc2C1=O	i
CC(C)C[C@@H]1N[C@H](C(=O)NC(C)C)Cc2cn(Cc3ccncc3)c3cccc1c23	i
O=C1NC(C(=O)NCc2cccs2)Cn2cccc21 (centres undefined)	i
COc1ccc(NC(=O)c2cc3ccc(O)cc3oc2=O)cc1	i
COc1ccc2[nH]cc(CCNC(=O)C3CC(=O)N(c4n[nH]c5cccc(F)c45)C3)c2c1 (centres undefined)	22µM*
COc1cc(-c2cc(C)c3cccc(OC)c3n2)cc2c1OCCN(C(=O)CCN)C2	28µM*
COc1cc(CN2CCC3(CC2)CN(c2ccncn2)CC3CO)ccc1F (centres undefined)	i
CC(C)CNC(=O)N1CCOc2ccc(CN3CCOCC3)cc2C1	i
CCC1CN(C(=O)N2CCC(C(=O)NCCOC)CC2)c2ccccc2O1 (centres undefined)	i
Cc1noc(-c2cn(C3CCCN(C(=O)c4cccc(Cl)c4)C3)nn2)n1 (centres undefined)	i
COc1ccc(-n2ncc(C(=O)NCCCN3CCCCC3)c2C2CCN(C(=O)OC(C)(C)C)CC2)cc1	i
Cc1cccc(-n2nc(-c3c(C)nc4scc(CC(=O)NCCC(C)C)n4c3=O)cc2C)c1	25µM*
O=C(O)C1CCc2nnc(C3CCCN(C(=O)c4ccccc4)C3)n21 (centres undefined)	i
COc1cccc(NC(=O)c2ccc(-n3cnnn3)cc2)c1	i
CCOc1ccccc1C(=O)N1CCN(c2cc(-c3ccc(F)cc3)[nH]n2)CC1	i
Cc1ccc(C(=O)N2CCN(c3nc4ccccc4o3)CC2)cc1	i
COc1cc(OC)c(-c2c(-c3ccccc3)ncn2CCF)cc1OC	25µM*
SMILES	KDM5B inhibitor
O=C(Cn1ccn2nc(-c3ccccc3)cc2c1=O)NCc1ccc2c(c1)OCO2	i
CCCNC(=O)NC(=O)CN(Cc1ccco1)C1CC1	i
Cc1ncsc1C(=O)NCc1ccc(N2CCCC2)nc1	i
CCC(NC(=O)c1cc(OC)ccc1OC1CCN(C(C)=O)CC1)c1ccc(F)cc1 (centres undefined)	28µM*
Cc1cccc(C)c1NC(=O)Cn1cc(C(=O)C2CC2)c2ccccc21	i
CNC(=O)COc1ccc(Nc2nnc(C)c3ccccc23)cc1	i
COc1ccc(OCC2(C)COc3ccc(C(=O)NCC4CCOCC4)cc3N2)cc1 (centres undefined)	32µM*
COc1cccc(S(=O)(=O)N2CCCC(c3nc(-c4cnccn4)no3)CCNC(=O)CC2)c1 (centres undefined)	i
NC(=O)C1CCN(C(=O)c2ccc3c(c2)CCCN3S(=O)(=O)c2ccc(Cl)cc2)CC1	i
COc1cc(CC(=O)N2CCC3(CC2)CC(O)CCO3)cc(OC)c1 (centres undefined)	i
O=C(Nc1ccccc1)NC1CCN(c2nc3ncccc3o2)CC1	25µM*!
CCn1cnnc1CC1CCN(C(=O)c2cc(-c3ccc(C)c(C)c3)nc3ccccc23)CC1	28µM*
O=C(OCCOc1ccccc1Cl)c1ccccc1Sc1ccc(C(F)(F)F)cc1[N+](=O)[O-]	i
CCOc1ccccc1C(=O)N1CCN(CCc2ccccn2)CC1	i
Cc1cccc(C2CC(c3cccs3)=NN2c2nc(C)cs2)c1 (centres undefined)	i
Cc1cccc(CNC(=O)c2cc3n(n2)CC(c2ccc(Cl)cc2)OC3)c1 (centres undefined)	i
N#Cc1ccc(C(=O)N2CCC3(CC2)CN(Cc2ccccc2)CC3CO)cc1 (centres undefined)	i
O=C(COc1cccc(-c2nnc3n2CCCC3)c1)NCc1ccc(F)cc1	i
C=CCN1CCN(c2ccc(C(F)(F)F)cn2)CC1	i
O=C(NC1CCCCC1)N1CCC(c2noc(-c3ccccc3)n2)C1 (centres undefined)	i
O=c1[nH]c2cc3c(cc2cc1CN1CC[C@H](O)C1)OCO3	28µM*
O=C(c1ccccn1)N(Cc1cccs1)C1CC1	i
Cc1ccc(-c2nn(-c3cccc(F)c3)cc2CN(C)CCO)o1	25µM*
CCCCNC(=O)c1cc2n(n1)CC(c1ccc(Cl)cc1)OC2 (centres undefined)	i
O=C(c1cc(C2CC2)nc2onc(C3CCNC3)c12)N1CCC(F)CC1 (centres undefined)	i
SMILES	KDM5B inhibitor
COCCNC(=O)c1ccc2c(c1)N(C)C(CC(=O)N1CCC(C)CC1)CO2 (centres undefined)	20µM*
COc1ccc(CN2CCCn3nc(C)c(-c4ccccc4C(C)C)c32)cc1O	i
Cc1noc([C@@H]2CC(F)(F)CN2C(=O)c2n[nH]c3ccccc23)n1	i
COC1CCN(C(=O)c2cccc(S(=O)(=O)N3CCC(C#N)CC3)c2)C1 (centres undefined)	i
O=C(C1CCCN(c2nc3ncccc3o2)C1)N1CCOCC1 (centres undefined)	40µM*
O=C(NCCc1ccc(Cl)cc1)c1cccc(Nc2ncc(-c3ccc(F)cc3)cn2)c1	i
CC1=C[C@@H](CO)[C@H](C(C)C)C[C@H]1CC(=O)N1CCN(CCO)CC1	i
O=C(NCc1ccccn1)C1CCN(Cc2cc3n(n2)CCCNC3)CC1	i
O=C(C1CCCO1)N1CCc2c(n(Cc3cccnc3)n(CCc3ccccc3)c2=O)C1 (centres undefined)	i
O=S(Cc1cccc(C(F)(F)F)c1)Cc1c(Cl)cccc1Cl (centres undefined)	i
Cc1cccc(-n2nc(C)c(CCC(=O)N3CCSCC3)c2Oc2ccccc2C)c1	i
CN1CCN(c2ccc(-c3cc4c(ccn4C)c(C(=O)NCCN4CCNC4=O)n3)cc2)CC1	i
CCc1ncc2c(N3CC4CCC(C3)N4CC(F)(F)F)nc3ccccc3n12	71µM*
CCC(=O)N1c2ccccc2CC1C(=O)NCCc1ccccc1Cl (centres undefined)	i
CC1CCC2(CC1)NC(=O)N(CC(=O)NC(C)c1ccccc1)C2=O (centres undefined)	i
COc1cc(Cl)ccc1C(=O)N(C)C1CCc2nnc(C)n2CC1 (centres undefined)	i
O=C1NCC(=O)N2C(c3ccccc3)c3[nH]c4ccccc4c3C[C@@H]12 (some centres undefined)	i
COc1cccc(CC(=O)N[C@@H]2CCC[C@@H](C(=O)NCc3cc(C)on3)CC(=O)N(C)C2)c1	i
COc1cc(C(C)=O)ccc1OCC(=O)OCCOc1c(Cl)cccc1Cl	i
COCc1ccc2c(c1)c(OC(C)(C)C(=O)NC1CCC(O)CC1)nn2CCC(C)C (centres undefined)	32µM*
CN1CCCC1COc1ccc2c(n1)CN(Cc1ccc(F)cc1)C(=O)CO2 (centres undefined)	i
COCc1ccc2c(c1)c(OC(C)(C)C(=O)NCC1CCOCC1)nn2Cc1cccnc1	i
COc1cccc(-c2nc3cnccn3c2NCCC(=O)N2CCc3ccccc32)c1	22µM*
O=C(NCc1cccs1)c1ccc2c(c1)N(Cc1ccccc1)C(=O)CS2=O (centres undefined)	i
CCO[C@H]1CN(C(=O)CCCOc2ccccc2)C[C@@H]1O	i
O=C1NCCCCCCN(S(=O)(=O)c2cccs2)[C@H]2CCC[C@@H]12	i
